Most compounds without a hit are left out; they make up all but 4.2% or so of the library.
hgDAF-12 ag: activates the H. glycines DAF-12 receptor ligand-binding domain; HEK293 GAL4-hgDAF12 UAS-luciferase reporter, agonist luminescence; normalized to butyrate control; activation, % at 6.8 µM; 370,000 tested, 1.8% active;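 active = activation above a cutoff set at the mean of all screened compounds plus 3 SD, cut at about 10% in these data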;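 also: 0% = DMSO wells and 100% = sodium butyrate wells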
DAX1 StAR inh: DAX1 (NR0B1) inhibition, primary screen; HEK293T StAR-luciferase reporter, SF-1/DAX-1 repression relief; inhibition, % at 6.8 µM; 370,000 tested, 1.1% active; AID 652010;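 active = inhibition above the mean over all tested compounds plus 3 SD, cut at about 3.6% in these data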;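 also: 0% = DAX-1 cells with DMSO and 100% = cells lacking DAX-1 with DMSO; higher inhibition means more luminescence from relief of DAX-1 repression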
SMARCA2 act: SMARCA2 function activation, primary screen. MG213 cells, MMTV-luciferase reporter, dexamethasone, overnight. activation, % at 9.1 µM. 370,000 tested, 1% active; in the data active = activation above about 7.8%;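 also: 0% = vehicle wells and 100% = reference activator wells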
ssDAF12 agonist: S. stercoralis DAF-12 activation, primary screen; HEK293 ssDAF-12/GRIP1 lit1-tk-luc reporter, luminescence; % of 3 µM dafachronic acid response; activation, % at 6.8 µM; 370,000 tested, 1% active; AID 652126;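 active = activation above the mean over all tested compounds plus 3 SD, cut at about 0.9% in these data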;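 also: 0% = DMSO-only wells and 100% = 3 µM delta7-dafachronic acid wells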
hcDAF12 agonist: H. contortus DAF-12 activation, primary screen. HEK293 hcDAF-12 lit1-tk-luc reporter, luminescence; 0% DMSO, 100% Δ7-dafachronic acid. activation, % at 6.8 µM. 370,000 tested, 1.4% active;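 active = activation above the mean of all tested compounds plus 3 SD, cut at about 5.5% in these data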;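 also: 100% = response to 3 µM Δ7-dafachronic acid high control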
SMARCA2 conf: SMARCA2 activation, confirmation screen. shares compounds with SMARCA2 act. MG213 cells, MMTV-luciferase with dexamethasone, luminescence, overnight; MG213 cells expressing E1A, Rb sequestered; DMSO wells 0%, reference activator 100%. 3,500 tested, 30% active. activation, % at 9.1 µM;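 active = activation above its plate's cutoff, the mean activation of tested wells plus 3 SD, cut at about 7.9% in these data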
VP16 Luc act: activates GAL4-VP16 luciferase, flagging SMARCA2 activator hits. shares compounds with SMARCA2 act. HEK293 GAL4-VP16 pG5luc reporter, luciferase luminescence; scaled: DMSO wells 0%, SAHA wells 100%. activation, % at 9.1 µM. 3,500 tested, 41% active. AID 686939;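 active = activation above the solvent-only control well mean plus 3 SD, averaged across control plates, cut at about 5.2% in these data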
The depositor's hits bear a star; · = no result shown.

SMILES | hgDAF-12 ag | DAX1 StAR inh | SMARCA2 act | ssDAF12 agonist | hcDAF12 agonist | SMARCA2 conf | VP16 Luc act
O=c1cccccc1NN=C1CCCCCC1 | 4 | 1 | 3 | -1 | 1 | · | ·
Cn1cc(/C=C2\SC(=S)N(NC(=O)c3cccc(Cl)c3)C2=O)c2ccccc21 | 3 | 0 | -1 | -1 | -1 | · | ·
COc1ccc(C2/C(=C(/O)c3ccccc3)C(=O)C(=O)N2c2ccccn2)cc1 (stereo unspecified) | 9 | 1 | 10* | 1 | 4 | 4 | 1
O=C(CCn1c(=O)oc2ccccc21)NCc1ccco1 | 0 | 1 | -1 | -1 | -1 | · | ·
C=CCn1c(SCC(=O)c2ccc(F)cc2)nnc1-c1ccc(F)cc1 | 3 | 0 | -5 | -1 | -3 | · | ·
Cc1cc(C(=O)NCC2CCCO2)sc1C (stereo unspecified) | 2 | 3 | -1 | -1 | -1 | · | ·
CCOC(=O)c1sc(NC(=O)c2cc(-c3cccc(O)c3)on2)c(C(=O)OCC)c1C | -4 | 1 | 2 | -2 | 0 | · | ·
CN(C)S(=O)(=O)c1cccc(C(=O)Nc2ccccc2)c1 | 1 | 0 | 5 | -2 | 1 | · | ·
CCC(C)c1ccc(NC(=O)c2cccnc2)cc1 (stereo unspecified) | 10 | 3 | 9.8* | 0 | 2 | 8.2* | 12*
C(=C\c1nccc2c1[nH]c1ccccc12)/c1ccccc1 | 7 | 1 | 6 | -1 | 5 | · | ·
O=C(CCl)NC1CCCc2ccccc21 (stereo unspecified) | -3 | -3 | 9.3* | -1 | 0 | -2 | -1
O=C1CC(Sc2ccc(Cl)cc2)C(=O)N1c1ccc2c(c1)OCCO2 (stereo unspecified) | -1 | 0 | 8.4* | 0 | -1 | -3 | 0
COc1ccc(OCCN2CCC(C(=O)NC(c3ccc(F)cc3)c3ccc4ccccc4n3)CC2)cc1 (stereo unspecified) | 4 | 2 | 9.6* | -1 | 1 | -4 | -1
COC(=O)N(C)C[C@H]1OCc2cnnn2CCCC(=O)N([C@@H](C)CO)C[C@@H]1C | 3 | 2 | 8.6* | -1 | 1 | -3 | 0
Cn1c2ccccc2c(=O)c2cc(C#Cc3ccccn3)ccc21 | 2 | 1 | 8.1* | 0 | 2 | 21* | 5.3*
N=C(N)N=Nc1c(O)[nH]c2ccc(Br)cc12 | -3 | 0 | 0 | -1 | 0 | · | ·
Cc1onc(C(=O)N2CCN(C(c3ccc(F)cc3)c3ccc(F)cc3)CC2)c1[N+](=O)[O-] | -7 | · | · | -2 | 0 | · | ·
O=C(O)/C=C/C(=O)c1ccc2c(c1)CCc1ccccc1-2 | 2 | -1 | 11* | -1 | 3 | 7 | 6.5*
Cc1cccc(NC(=O)Nc2nnc(N3CCCCC3C)s2)c1C (stereo unspecified) | -2 | 1 | 8.0* | -1 | -1 | -2 | 2
CCOc1cc(/C=C2\CN(CC)C/C(=C\c3ccc(O)c(OCC)c3)C2=O)ccc1O | -12 | -1 | 10* | -2 | -5 | -7 | -3
COC(=O)[C@]12C[C@H](CC(=O)N3CCOCC3)C(=O)N(Cc3ccccc3)C1=C[C@H](COCc1ccccc1)O[C@@H]2C | -3 | 0 | 2 | -2 | -2 | · | ·
COc1cc(/C=C2\CCC/C(=C\c3ccc(O)c(OC)c3)C2=O)ccc1O | -11 | -2 | -3 | -2 | -4 | · | ·
CN(CC(=O)Nc1cccc(F)c1)C(=O)c1ccc(OCc2cn3ccccc3n2)cc1 | 3 | -1 | 1 | 0 | 1 | · | ·
COc1cccc(-c2ncn(CCc3ccccc3OC)c2CC(C)C)c1 | -5 | -2 | -6 | -2 | -4 | · | ·
COc1ccc(C)cc1Nc1n[n+](-c2ccccc2)c(-c2ccc(NC(C)=O)cc2)s1 | 4 | 0 | 1 | -1 | 2 | · | ·
SMILES | hgDAF-12 ag | DAX1 StAR inh | SMARCA2 act | ssDAF12 agonist | hcDAF12 agonist | SMARCA2 conf | VP16 Luc act
COc1ccc(C(=O)O/N=C(\N)c2ccc(Cl)cc2)cc1 | 6 | 0 | 4 | -1 | -2 | · | ·
COc1cc(C)nc(NC(=O)NC(=O)c2ccc(C(F)(F)F)cc2)n1 | 2 | 0 | 8.1* | -1 | 0 | 0 | 0
CN1Cc2nnn(Cc3ccccc3)c2-c2cc(F)ccc2S1(=O)=O | -2 | 1 | 2 | -1 | 3 | · | ·
CCCN1CCN(CCCNC(=O)c2cc3c(=O)oc4ccc(C)cc4c3s2)CC1 | 1 | -1 | 0 | -1 | -2 | · | ·
O=C(N/N=C/C(Br)=C/c1ccccc1)C1CC1 | 3 | 0 | 9.6* | 0 | 1 | 10* | 5.6*
CCOc1cc(C(=O)O/N=C(\N)c2ccccn2)cc(OCC)c1OCC | 3 | 0 | -1 | -1 | -1 | · | ·
CN(C(=O)COC(=O)Cc1c(F)cccc1Cl)c1c(N)n(Cc2ccccc2)c(=O)[nH]c1=O | 2 | 1 | 9.4* | -1 | -1 | -2 | 3
CCOCc1nc(N)nc(N)c1-c1cccc(Cl)c1 | -13 | -5 | -2 | -2 | -3 | · | ·
O=C(c1ccc(Br)cc1)N1CCC(C(=O)N2CCN(c3ccccc3)CC2)CC1 | 1 | 0 | -3 | -1 | -2 | · | ·
C[C@H]1[C@@H]2C[C@@]3(O[C@H](c4ccccn4)N=C3C[C@@H]1c1ccccc1)N(Cc1ccncc1)C2=O | 0 | 0 | -1 | -1 | 0 | · | ·
O=C(Cn1ncc(Cl)c(Cl)c1=O)NCC1CCCCC1 | -5 | 1 | 13* | -1 | 1 | -15 | 2
COc1ccc(-n2c(COc3ccc(Cl)cc3)nnc2SCc2nc3ccccc3[nH]2)cc1 | -1 | -1 | -3 | -1 | -2 | · | ·
Nn1c(SCC(=O)Nc2nccs2)nnc1-c1cc(-c2ccccc2)n[nH]1 | 11* | 1 | 9.6* | -1 | 3 | 5 | 2
Cc1ccc(C(=O)N/N=C2\CC3CC=CC23)c(C)c1 (stereo unspecified) | 7 | 0 | 8.1* | -1 | 1 | -4 | 0
COc1ccc(C(=O)C=Cc2ccc3c(c2)OCO3)cc1OC | 2 | 0 | 10* | -1 | 0 | 12* | 0
O=C(Nc1ccc2c(c1)OCO2)N1CCCc2ccccc21 | 6 | 1 | 2 | -1 | 1 | · | ·
